Out of some 47,000 compounds screened, about 2,800 (6%) were called active. The full list was thinned out, with actives kept by preference. Values without a mark were called inactive. No stated cut-off is given here; in the data, active means z-score above about 3 (passing the limit was not always enough); inactive means the rest.

For this test, the target named is Endoribonuclease Dicer (Homo sapiens) (UniProt Q9UPY3). The experiment in a line: inhibitors of Dicer pre-microRNA processing, primary screen, biochemical, cat-ELCCA, chemiluminescence (AID 1347074).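 Further: plate controls were vehicle for no effect and no enzyme for full effect; higher signal means more uncleaved substrate so more Dicer inhibition.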 The settings on record: cat-ELCCA pre-miR-21 Dicer processing, at 25 µM, hits give high values.
Endoribonuclease Dicer (Homo sapiens), sequence (Q9UPY3 whole entry, looked up): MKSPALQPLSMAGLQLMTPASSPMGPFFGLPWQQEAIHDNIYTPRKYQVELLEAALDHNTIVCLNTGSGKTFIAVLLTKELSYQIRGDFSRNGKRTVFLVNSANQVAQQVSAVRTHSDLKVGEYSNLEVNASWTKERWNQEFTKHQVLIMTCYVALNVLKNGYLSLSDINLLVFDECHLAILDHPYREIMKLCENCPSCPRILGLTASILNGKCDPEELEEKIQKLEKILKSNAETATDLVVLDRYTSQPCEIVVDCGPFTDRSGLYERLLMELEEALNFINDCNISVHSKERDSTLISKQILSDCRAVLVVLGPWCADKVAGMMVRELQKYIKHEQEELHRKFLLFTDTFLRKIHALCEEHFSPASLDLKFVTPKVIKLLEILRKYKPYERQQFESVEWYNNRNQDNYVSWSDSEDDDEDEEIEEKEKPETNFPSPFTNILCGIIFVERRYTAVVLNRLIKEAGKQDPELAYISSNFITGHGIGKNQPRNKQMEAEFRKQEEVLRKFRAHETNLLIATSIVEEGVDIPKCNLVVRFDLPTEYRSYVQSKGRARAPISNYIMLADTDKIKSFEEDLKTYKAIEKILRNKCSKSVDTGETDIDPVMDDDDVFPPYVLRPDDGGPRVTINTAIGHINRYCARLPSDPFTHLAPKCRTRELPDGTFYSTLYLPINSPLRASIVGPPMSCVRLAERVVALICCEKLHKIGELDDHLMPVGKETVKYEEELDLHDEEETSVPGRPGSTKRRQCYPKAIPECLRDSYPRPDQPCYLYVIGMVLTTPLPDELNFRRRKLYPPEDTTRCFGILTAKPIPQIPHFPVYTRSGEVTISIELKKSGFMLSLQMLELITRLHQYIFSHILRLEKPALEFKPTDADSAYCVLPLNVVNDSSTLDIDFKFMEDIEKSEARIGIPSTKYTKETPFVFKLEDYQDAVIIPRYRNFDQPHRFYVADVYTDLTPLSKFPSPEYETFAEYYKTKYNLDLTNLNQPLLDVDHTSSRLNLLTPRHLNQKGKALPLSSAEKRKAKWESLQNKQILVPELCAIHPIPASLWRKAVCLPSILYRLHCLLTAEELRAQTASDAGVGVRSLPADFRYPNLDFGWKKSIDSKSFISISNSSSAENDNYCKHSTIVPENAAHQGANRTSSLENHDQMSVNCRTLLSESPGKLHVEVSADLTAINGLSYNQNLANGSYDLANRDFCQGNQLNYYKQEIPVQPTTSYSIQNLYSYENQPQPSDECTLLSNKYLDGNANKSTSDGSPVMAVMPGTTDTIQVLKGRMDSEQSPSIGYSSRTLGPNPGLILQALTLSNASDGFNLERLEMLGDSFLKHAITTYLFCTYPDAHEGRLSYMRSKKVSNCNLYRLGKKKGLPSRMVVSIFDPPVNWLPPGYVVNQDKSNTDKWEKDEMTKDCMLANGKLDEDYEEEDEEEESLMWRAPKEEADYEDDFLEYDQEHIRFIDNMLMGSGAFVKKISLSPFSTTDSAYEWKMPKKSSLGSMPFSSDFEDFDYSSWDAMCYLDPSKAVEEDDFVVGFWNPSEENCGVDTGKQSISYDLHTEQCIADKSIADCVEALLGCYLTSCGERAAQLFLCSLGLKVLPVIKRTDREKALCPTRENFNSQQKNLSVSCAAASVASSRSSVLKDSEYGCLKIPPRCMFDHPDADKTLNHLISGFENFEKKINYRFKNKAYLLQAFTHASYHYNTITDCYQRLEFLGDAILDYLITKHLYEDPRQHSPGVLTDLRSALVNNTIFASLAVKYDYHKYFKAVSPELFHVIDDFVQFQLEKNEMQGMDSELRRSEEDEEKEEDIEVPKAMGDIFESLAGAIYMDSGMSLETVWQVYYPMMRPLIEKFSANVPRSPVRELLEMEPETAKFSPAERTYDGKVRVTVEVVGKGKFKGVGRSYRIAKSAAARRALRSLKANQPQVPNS
In the case of `CCN1C(=O)C2(/C(=C(/O)c3ccc(OC)c(C)c3)C(=O)C(=O)N2CCCOC)c2ccccc21` (configuration not stated), the z-score is 1.63. Take `COc1nc(NC(=O)NS(=O)(=O)c2ccccc2C(F)(F)F)nc(C23CC4CC(CC(C4)C2)C3)n1`: the z-score was -0.58. For `Cc1cc(C)cc(N2CC(C)Cn3c2nc2c3c(=O)n(CC(=O)O)c(=O)n2C)c1` (configuration not stated), the z-score is -0.04. For the compound `CCOC(=O)C1=C(C)Nc2nnnn2C1c1ccc(O)cc1` (configuration not stated), the z-score was -2.24. The result for `Fc1ccc2onc(-c3cnn(-c4ccccc4)c3)c2c1` reads 3.3 (active). The result for `COc1cccc(OC)c1C(=O)NC(=O)Nc1c(C)cc(Br)cc1C` reads -0.89. Consider `CCOCCOC(=O)C1=C(C)NC2=C(C(=O)CC(c3cccs3)C2)C1c1ccc(OC(C)=O)cc1` (configuration not stated), for which the z-score was 0.06.

With `O=C(O)C1Nc2ccc(Cl)cc2C2C=CCC12` (configuration not stated), the z-score was 15.4 (active).

`Cc1nc2cc(NCc3ccccn3)ccc2n1C`: the z-score was 3.02 (active). For the compound `CN(C)S(=O)(=O)N(CC(=O)NC1CC2CCC1C2)c1ccccc1` (configuration not stated), the z-score is -1.13. Turning to `Cc1ccc(C2Nc3cccc4cccc(c34)N2)cc1`, the z-score is 3.06 (active).

As to `CCOC(=O)CSc1nc2cc(Cl)ccc2s1`, the z-score is 0.3. The value for `O=c1c2c(-c3ccc(Cl)cc3)csc2nc2c3ccccc3c(N3CCN(CCO)CC3)nn12` was -0.37; that for `CC(C)Oc1ccccc1Oc1ccc([N+](=O)[O-])cn1` was 14.5 (active).

On to `C=CCOc1ccc(C2c3c(oc4ccccc4c3=O)C(=O)N2c2ccc(C)cn2)cc1` (configuration not stated), for which the z-score was 0.29. The result for `O=C(Nc1cccc(F)c1)c1sc2ccccc2c1Cl` reads 4.06 (active). As for `c1ccc(C2=Nc3cccc4cccc(c34)N2)cc1`, the z-score was -0.61. Regarding `O=C(O)C1CC(=O)N(c2cccc(Cl)c2)C1` (configuration not stated), the z-score is 8.4 (active). Regarding `Cc1ccc(-c2nnc(Nc3ccccc3)c3ccccc23)cc1S(=O)(=O)NCCO`, the z-score is 0.4. Turning to `CCc1ccc(S(=O)(=O)Nc2cc(Cl)c3oc(=O)sc3c2)cc1`, the z-score was 14.8 (active).

In the case of `CCn1c2c(c(=O)[nH]c1=O)C(c1ccccc1OC)C1=C(N2)c2ccccc2C1=O` (configuration not stated), the z-score is 2.33.

Turning to `O=C1C(=O)N(CCCN2CCOCC2)C(c2ccco2)/C1=C(\O)c1ccc(F)cc1` (configuration not stated), the z-score was 2.92.

In the case of `COc1cccc(C2Oc3ccccc3C3CC(c4ccccc4O)=NN32)c1OC` (configuration not stated), the z-score is 6.13. The result for `N#CC1=C(N)Oc2cc(O)ccc2C1c1cccc(Br)c1` (configuration not stated) reads -2.59.

`Cc1ccc(S(=O)(=O)NC(=O)Nc2nc(-c3ccc(F)c(F)c3)cs2)cc1`: the z-score was -0.18. For `Cc1ccc2nsnc2c1S(=O)(=O)Nc1ccc(Br)cc1`, the z-score is 5.39 (active). The value for `COc1ccc(-c2cc3nccc(-c4cc(F)ccc4O)n3n2)cc1` was 1.88. Consider `C/C(=N\OC(=O)Nc1ccc(Cl)cc1)c1cc(-c2ccccc2)no1`, for which the z-score was -0.26. Consider `CNC(=O)NC(=O)CSc1ncnc2sc(-c3ccccc3)cc12`, for which the z-score was -1.14. `O=C1c2ccccc2C(=O)N1CN1CCC(CCCC2CCN(CN3C(=O)c4ccccc4C3=O)CC2)CC1`: the z-score was 2.46. For the compound `Cc1ccc(C(=O)Nc2ccccc2Sc2nc3ccccc3c(C)c2C#N)cc1`, the z-score is -1.01. `COc1ccc(Nc2nc3ccccc3nc2NS(=O)(=O)c2ccccc2)cc1OC`: the z-score was 1.78. As for `Cc1nc2ccccc2n1C1CC(=O)N(c2ccccc2)C1=O` (configuration not stated), the z-score was 0.3. With `Cc1ccc(-c2cc3nccc(-c4ccccc4O)n3n2)cc1`, the z-score was 3.02 (active). Consider `COc1ccc(C2CC(=O)C3=C(C2)Nc2ccccc2NC3c2cccc(Cl)c2)cc1` (configuration not stated), for which the z-score is 2.07.

Take `CCCCNC(=O)Nc1onc(-c2c(Cl)cccc2Cl)c1C(=O)OC`: the z-score is 0.02. The result for `C/C(=N\OC(=O)c1ccc(Cl)cc1)c1nnn(-c2cc(C(F)(F)F)cc(C(F)(F)F)c2)c1C` reads 0.47. The result for `O=C(NCCc1c[nH]c2ccccc12)C(=O)NCC1CCCO1` (configuration not stated) reads -1.03; that for `Nc1cccc(-c2cc(-c3ccccc3)nc(-c3cccc(N)c3)n2)c1`, 8.06 (active). In the case of `COc1ccccc1C(=O)CC1(O)C(=O)Nc2ccc(Cl)cc21` (configuration not stated), the z-score was 6.27.

As to `COc1cc(OC)cc(-c2nc3n(n2)C(c2cccc(OC)c2OC)C2=C(CCCC2=O)N3)c1` (configuration not stated), the z-score was -0.15.

In the case of `COc1ccc(-c2cc(C(F)(F)F)n3ncnc3n2)cc1OC`, the z-score was 4.99 (active). For the compound `COc1cccc2c1OC(c1ccccc1F)N1N=C(c3ccccc3O)CC21` (configuration not stated), the z-score was 5.58 (active). As for `O=C(CSc1nc2c(c(C(F)(F)F)n1)CCc1ccccc1-2)NCc1cccnc1`, the z-score was 2.31.

Consider `COc1ccc(-n2ncc(C(=O)NCc3c(Cl)cccc3Oc3ccccc3)c2C)cc1`, for which the z-score is -2.95. `O=C(c1cccnc1)N(c1cc2sc(=O)oc2c2ccccc12)S(=O)(=O)c1ccccc1`: the z-score was -2.86. The value for `C(#CCN1CCCCC1)COC(c1ccccc1)c1ccccc1` was 4.06 (active); that for `COc1ccccc1N1CCN(S(=O)(=O)c2ccc(Br)cc2)CC1` was 1.29; that for `COc1ccc2c(c1)CCc1sc(N)nc1-2` was -2.97. On to `CCn1nc(C)cc1-c1n[nH]c(=S)n1-c1ccccc1`, for which the z-score was -0.98. For the compound `COC(=O)c1c(C)oc2ccc(N(C(=O)Oc3ccccc3)S(=O)(=O)c3ccccc3)cc12`, the z-score is -0.23.

For the compound `Cc1cc(C)c(C#N)c(Nc2cccc(Br)c2)n1`, the z-score was 0.66. Regarding `COc1cccc(-n2[nH]nnc2=S)c1`, the z-score is 1.1. Regarding `CCOC(=O)Cn1c(Sc2nc3c(c(=O)n(C)c(=O)n3C)n2C)nc2ccccc21`, the z-score was 2.22.

Consider `O=C(N/C=C/c1ccsc1)Nc1cc(C(F)(F)F)cc(C(F)(F)F)c1`, for which the z-score was 0.88. Regarding `COc1nc(NC(C)(C)C)nc(Oc2ccc(=O)[nH]n2)n1`, the z-score is -0.91. For the compound `CCOC(=O)c1cnn2c1nc(Oc1cc(C(F)(F)F)cc(C(F)(F)F)c1)c1ccccc12`, the z-score is -0.15. Take `Cn1c2c(c(=O)n(C)c1=O)C(C(=O)Nc1ccc(Cl)cc1)CC(=O)N2` (configuration not stated): the z-score is 1.36.

Consider `CN([C@H]1CCN2CCc3ccccc3C2C1)S(C)(=O)=O` (some centres not stated), for which the z-score was 3.92 (active). The value for `c1ccc(Nc2nc(-c3ccncc3)cs2)nc1` was 2.79; that for `Cc1nn2c3c(cnc2c1-c1ccc(F)cc1)C(=O)CC(c1cccc(Cl)c1)C3` (configuration not stated) was 0.34; that for `O=C1CC(c2ccccc2)Cc2nc(N3CCN(Cc4ccc5c(c4)OCO5)CC3)ncc21` (configuration not stated) was -1.59. For `Clc1ccc(Cn2c(-c3ccco3)nc3ccccc32)cc1`, the z-score is 2.46. The result for `Cc1oc(C(C)(C)C)cc1C(=O)Nc1ccc(SCc2cccc(Cl)c2F)cc1` reads -1.58; that for `CCc1ccc(C2C(C(=O)OC)=C(C)NC3=C2C(=O)CC(C)(C)C3)cc1` (configuration not stated), 0.1; that for `S=C(N/N=C/c1ccc(Cl)cc1)Nc1cc(Cl)ccc1Cl`, -0.45. The result for `c1cc(CNCc2ccc3c(c2)OCO3)ccn1` reads 3.21 (active); that for `O=C(O)CCCC(=O)Nc1ccc2c(c1)OCCO2`, -0.36. `Cn1c(C(=O)O)ccc1S(=O)(=O)N(Cc1ccccc1)Cc1ccccc1`: the z-score was -0.36. Regarding `CSC(=NCc1ccco1)Nc1ccc(Cl)cc1`, the z-score was 2.16. For the compound `CC(C)(C)c1ccc(-c2cc(NC(=O)c3ccc(Cl)cc3)n[nH]2)cc1`, the z-score was 1.49. As to `O=C(c1cccs1)N1CCN(Cc2ccc3c(c2)OCO3)CC1`, the z-score is 0.63. As for `COc1csc2nc(C)cc(C)c12`, the z-score was 2.93. On to `CCN(CC)C(=O)c1c(NC(=O)c2cccs2)sc2c1CCCCC2`, for which the z-score was -1.54. For the compound `Oc1c(C(Nc2ccccn2)c2ccncc2)ccc2cccnc12` (configuration not stated), the z-score is 1.37. The value for `CN1CCc2c(sc3c2C(=O)NC(c2ccc(Br)cc2)N3)C1` (configuration not stated) was -0.13; that for `Cc1ccc2nc(CCC(=O)O)[nH]c2c1` was 1.6; that for `O=c1c2cc(-c3ccccc3)sc2n(Cc2ccccc2Cl)c(=O)n1-c1ccccc1` was 0.38. With `CCCCn1nnc2sc3c(c2c1=O)CCCC3`, the z-score was -0.96.

For the compound `Cc1nn(-c2ccc(N3CCOCC3)nn2)c(=O)c2ccccc12`, the z-score was -0.81. The value for `Nc1c(C(=O)NNC(=S)Nc2ccccc2)cnn1-c1ccccc1` was 3.4 (active); that for `CC1CC(=O)Nc2ccccc2N1C(=O)Nc1cccc(Cl)c1Cl` (configuration not stated) was -0.93. The result for `COC(=O)c1ccccc1N(C)C(=O)c1cc(OC)c(OC)c(OC)c1` reads -0.98; that for `CCCCCCCCc1ccc(C(=O)O)cc1`, -0.9.

For `O=C(NCc1ccco1)c1nc2ncccn2n1`, the z-score was 0.13. The result for `Cc1cc(Br)ccc1Nc1ncnc(N)n1` reads 0.67. For the compound `CC1(C)N=C(N)N=C(N)N1c1ccccc1C(F)(F)F`, the z-score is 1.59. As for `Cc1[nH]n(C)c(=O)c1C(=O)c1c(-c2c(Cl)cccc2Cl)noc1C`, the z-score was -0.59.

In the case of `O=C(C1Sc2nnc(-c3ccccc3)n2NC1c1ccc(F)cc1)N1CCOCC1` (configuration not stated), the z-score is 2.92. Take `O=c1oc2ccccc2c2c1ncn2CCCN1CCOCC1`: the z-score is 0.33. In the case of `COc1ccc2c(c1)CCCC2=Nc1ccccc1C(F)(F)F`, the z-score is 4.81 (active).

Take `O=C(Nc1cccc2ncccc12)c1sc2ccccc2c1Cl`: the z-score is 0.23.

As for `Cc1[nH]cc(Br)c(=O)c1OCC(=O)O`, the z-score was 4.04 (active). As for `O=C(CSc1nc2ccccc2nc1N1CCCC1)NCc1cccs1`, the z-score is 3.04 (active).

In the case of `O=C1/C(=C/c2ccc3c(c2)OCO3)CCC/C1=C\c1ccc2c(c1)OCO2`, the z-score is -1.56. On to `CCc1ccc(C2c3c(oc4ccc(C)cc4c3=O)C(=O)N2c2nccs2)cc1` (configuration not stated), for which the z-score was 0.49. The value for `N#Cc1sc(SCc2ccccc2)c2c1CC(c1ccccc1)CC2=O` (configuration not stated) was 0.58. Take `Cc1[nH]c2ccccc2c1C1(O)C(=O)Nc2ccccc21` (configuration not stated): the z-score was 0.91. The result for `NNC(=O)c1cnn(-c2ccccc2)c1C(F)(F)F` reads -1.32; that for `CCCCCCC#Cc1cncc(-c2nnc(SCC(=O)Nc3ccccc3)n2C)c1`, 0.64; that for `Cc1ccc(OS(=O)(=O)c2ccc(F)cc2)c([N+](=O)[O-])n1`, -1.06. For the compound `C/C(=N\NC(=S)Nc1cccc(F)c1)c1ccco1`, the z-score was 5.72 (active).

These data come from PubChem BioAssay AID1347074 (Center for Chemical Genomics, University of Michigan, 2019).
